OPRM1-OPRD1 inv: inverse agonist of human OPRM1-OPRD1 heterodimerization; cell-based MOR-DOR heterodimer luminescence, inverse agonism; hit rate 0.21% among 340,000; inhibition, % at 9.3 µM; in the data active = inhibition above about 22%, passing the limit was not always enough;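 note: 0% = cells with DMSO and 100% = wells without cells with DMSO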
MOR-DOR ag: OPRM1-OPRD1 heterodimerization agonism. P35372+P41143. cells, luminescence. activation, % at 9.3 µM. hit rate 0.3% among 340,000;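 note: 0% = vehicle-treated cells and 100% = reference agonist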
m5-HT2A agonist: agonists of mouse serotonin 5-HT2A receptor (HTR2A). CHO-K1 mHTR2A beta-arrestin complementation, luminescence; percent of 30 µM serotonin response. P35363. hit rate 0.66% among 360,000. activation, % at 7.6 µM;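 active = activation above a run cutoff, the mean activation of all tested compounds plus 3 SD, cut at about 14% in these data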;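 note: 0% = plate median of compound wells and 100% = 30 µM serotonin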
Target sequence (P35363 whole entry, looked up): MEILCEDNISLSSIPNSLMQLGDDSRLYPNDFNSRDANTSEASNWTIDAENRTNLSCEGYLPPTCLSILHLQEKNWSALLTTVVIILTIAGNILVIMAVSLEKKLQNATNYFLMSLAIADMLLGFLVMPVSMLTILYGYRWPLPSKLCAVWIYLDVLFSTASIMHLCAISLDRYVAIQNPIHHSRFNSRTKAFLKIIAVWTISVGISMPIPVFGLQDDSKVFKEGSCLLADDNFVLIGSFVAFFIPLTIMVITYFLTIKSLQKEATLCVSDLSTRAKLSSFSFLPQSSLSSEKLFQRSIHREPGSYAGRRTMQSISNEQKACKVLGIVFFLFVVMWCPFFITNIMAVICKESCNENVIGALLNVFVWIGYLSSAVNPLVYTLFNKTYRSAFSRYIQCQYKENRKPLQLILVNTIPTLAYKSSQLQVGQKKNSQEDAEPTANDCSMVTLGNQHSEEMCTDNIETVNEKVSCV
HTR5A inv ctr: inverse agonist of human HTR5A in OPRM1-OPRD1 counter-screen; P47898; HTR5A cell line, luminescence, inverse agonism; inhibition, % at 9.3 µM; hit rate 0.083% among 340,000; AID 504634; in the data active = inhibition mostly above about 23%, no sharp cut-off; inactive = mostly below about 18%;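 note: 0% = cells with DMSO and 100% = no-cell wells with DMSO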
HTR5A ag ctr: counter-screen for OPRM1-OPRD1 agonists: human HTR5A agonism; P47898; HTR5A agonist assay, luminescence, cell-based; activation, % at 9.3 µM; hit rate 0.61% among 340,000; AID 504692; in the data active = activation mostly above about 9.5%, no sharp cut-off; inactive = mostly below about 7.6%;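 note: 0% = cells with vehicle only and 100% = reference agonist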
OPRM1-D1 ag cf: confirmation of human OPRM1-OPRD1 heterodimerization agonists; shares compounds with MOR-DOR ag; cells, MOR-DOR heterodimerization, luminescence complementation; activation, % at 9.3 µM; hit rate 45% among 830; AID 504904;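 note: 0% = vehicle-treated cells and 100% = reference agonist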
HTR5A ag ctr2: counter-screen for OPRM1-OPRD1 agonists: human HTR5A agonism; shares compounds with MOR-DOR ag; HTR5A agonist counterscreen, cell luminescence; activation, % at 9.3 µM; hit rate 8% among 830; AID 504905; in the data active = activation above about 17%;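 note: 0% = vehicle-treated cells and 100% = reference agonist response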
Numbers without * were called inactive; i = inactive; nt = not tested or not shown. A selection: hits, their analogues and other compounds. The true share with any hit is near 1.6%. Cut-off read from the data, not from the text of the source, unless noted: active = activation above about 18%; inactive = the rest.

SMILES	OPRM1-OPRD1 inv	MOR-DOR ag	m5-HT2A agonist	HTR5A inv ctr	HTR5A ag ctr	OPRM1-D1 ag cf	HTR5A ag ctr2
CCOC(=O)C1(CC2CCCCO2)CCN(Cc2ccccc2-c2ccco2)CC1 (stereo not drawn)	i	379*	-3	3	3	10	4
Cc1ccc(/C([O-])=C(/C(=S)Nc2ccc(SC(F)F)cc2)[n+]2ccccc2)cc1[N+](=O)[O-]	-118	24*	2	-19	-3	0	7
CN1C2C=C(N(CCc3c[nH]c4ccccc34)C(=O)c3ccc(Cl)cc3)CC1CC2 (stereo not drawn)	i	100*	-5	-9	0	138*	6
COc1ccc(N(CC(=O)Nc2ccc(C)c(C)c2)S(=O)(=O)c2c(C)noc2C)cc1	-19	4	-8	6	-6	nt	nt
O=C(NNc1ncc(C(F)(F)F)cc1Cl)c1c(Cl)cccc1Cl	24	-5	-7	28	-2	nt	nt
CCOC(=O)C1(CCOc2ccccc2)CCN(Cc2cnc(C)s2)CC1	-397	72*	-4	7	-2	80*	-1
CN(C)C(CNC(=O)Nc1cccc(Cl)c1)c1cccnc1 (stereo not drawn)	i	202*	-5	-4	5	4	-4
CCN(Cc1ccccc1)S(=O)(=O)c1ccc(C(=O)N(CCCN(C)C)c2nc3ccc(F)cc3s2)cc1	i	412*	-14	-1	4	0	2
CC(=O)N1CCC(C(=O)N2c3ccccc3N=C(c3ccc(C(F)(F)F)cc3)C2C(=O)NC(C)(C)C)CC1 (stereo not drawn)	nt	nt	9	nt	nt	nt	nt
NC(=O)C1CCCN(C(=O)c2[nH]c(C(F)(F)F)nc2-c2ccccc2)C1 (stereo not drawn)	nt	nt	-1	nt	nt	nt	nt
CCN1CC(CN(C)Cc2cn(-c3cccc(C)c3)nc2-c2cccc(F)c2)CC1=O (stereo not drawn)	-104	20*	-1	-4	2	0	5
COc1ccc(-c2nc3c4ccccc4ccn3c2Cc2ccsc2)cc1OC	nt	nt	-3	nt	nt	nt	nt
CN(C)C(CNC(=S)Nc1ccc(Cl)cc1)c1cccnc1 (stereo not drawn)	i	264*	2	3	0	-1	-1
Cc1cc(=O)oc2cc(NC(=O)C3COc4ccccc4O3)ccc12 (stereo not drawn)	-122	20*	3	-1	1	39*	14
CSCCC(C(=O)NC1CCCC1)n1c(C2CCCC2)nc2ccccc21 (stereo not drawn)	nt	nt	1	nt	nt	nt	nt
Cc1ccccc1N(CC(=O)N/N=C/c1ccc(F)cc1)C(=O)c1ccccc1	-158	30*	0	-12	8	46*	2
COc1ccc(C2/C=C\CN(C(=O)Nc3ccc(C(F)(F)F)cc3)CC(=O)N2Cc2ccc(F)cc2)cc1 (stereo not drawn)	-318	58*	2	-50	20*	0	-3
NC1=C(Cl)C(=O)c2ccc(S(N)(=O)=O)cc2C1=O	-194	39*	6	-61	16*	3	2
CCOC(=O)C1(Cc2ccccc2)CCN(Cc2cccn2-c2cccnc2)CC1	-218	41*	4	0	0	55*	-2
Cc1cc(C)nc(N/N=C/c2ccccc2OCc2ccc(Br)cc2)n1	-1	0	-2	-20	1	nt	nt
CCN1CCc2c(C#N)c(N3CCCCC3)nc(NCc3ccccc3)c2C1	-34	5	-11	-29	1	nt	nt
CC(C)CC1(C)NC(=O)N(CC(=O)Nc2ccc3c(c2)CCC3)C1=O (stereo not drawn)	2	0	2	-24	2	nt	nt
CN1CCN(c2ccc(NC(=O)COc3ccc4ccccc4c3)cc2)CC1	-38	7	-3	1	-1	nt	nt
CCOC(=O)C1(Cc2ccccc2)CCN(Cc2cn(CC(=O)OC)c3ccccc23)CC1	0	0	-3	20	-3	nt	nt
COc1ccccc1CN(C)C[C@@H]1OCc2cnnn2CCCC(=O)N([C@H](C)CO)C[C@H]1C	nt	nt	3	nt	nt	nt	nt
SMILES	OPRM1-OPRD1 inv	MOR-DOR ag	m5-HT2A agonist	HTR5A inv ctr	HTR5A ag ctr	OPRM1-D1 ag cf	HTR5A ag ctr2
Cc1ccc(Cn2cc(CN3CC(N4CCN(Cc5cccc(C)c5)CC4)CS3(=O)=O)nn2)cc1 (stereo not drawn)	nt	nt	5	nt	nt	nt	nt
O=C(Nc1cc(Sc2ccccn2)cc([N+](=O)[O-])c1)c1ccc([N+](=O)[O-])cc1	-147	32*	-3	-13	14*	1	35*
O=C1CCc2cc(S(=O)(=O)Nc3cccc(Cl)c3)ccc2N1	nt	nt	-2	nt	nt	nt	nt
OCC1(CC2CCCCO2)CCN(Cc2ccccc2-c2ccco2)CC1 (stereo not drawn)	i	96*	0	4	-1	136*	3
CCn1c2ccccc2c2nc3ccccc3nc21	-8	2	4	16	-3	nt	nt
COc1cc(NC(=O)c2cccc3c2C(=O)N(C2CCCCC2)C3)cc(OC)c1OC	6	-1	-1	-17	11*	nt	nt
Cc1cccc(C(O)c2cnc(C)n2Cc2ccccc2)c1 (stereo not drawn)	nt	nt	2	nt	nt	nt	nt
COc1ccccc1N(CC(=O)Nc1cccnc1)S(=O)(=O)c1ccccc1	-42	9	-1	-7	-4	nt	nt
CCc1ccc(C(O)c2ncc(-c3ccccc3OC)[nH]2)cc1 (stereo not drawn)	nt	nt	-3	nt	nt	nt	nt
O=C1Cc2ccccc2Sc2ccc(O)cc21	-2	0	-8	-12	3	nt	nt
CCN1CCN(Cc2ccc(NC(=O)c3ccc(C)c(NC(=O)c4c[nH]c5cc(C(F)(F)F)ccc5c4=O)c3)cc2C(F)(F)F)CC1	-286	47*	1	-12	0	39*	3
C#CC(=O)N(c1ccc(OC)c(OC)c1)C(C(=O)NC1CCCC1)c1cccs1 (stereo not drawn)	-228	39*	1	-51	4	19*	21*
COc1ccc(/C=C/C(=O)Nc2ccc3nc4n(c(=O)c3c2)CCCC4)cc1	-124	27*	5	-33	12*	16	2
C=CCn1c(SCC(=O)c2ccc(OC)cc2)nnc1-c1ccc2c(c1)OCO2	10	-1	-1	13	-4	nt	nt
CNC[C@@H]1OCc2ccccc2-c2c(n(C)c3ccccc23)C(=O)N([C@H](C)CO)C[C@@H]1C	nt	nt	6	nt	nt	nt	nt
N#CN=CN1CC=C(c2ccc(Cl)cc2)CC1	nt	nt	-3	nt	nt	nt	nt
NC(c1ccccc1)c1csc(Nc2ccc(S(N)(=O)=O)cc2)n1 (stereo not drawn)	nt	nt	-6	nt	nt	nt	nt
CC1=C(C)/C(=N\OS(=O)(=O)c2ccc(C)cc2)C=CC1=O	-262	50*	0	-7	2	0	54*
CCCCCc1c(-c2ccc(Br)cc2)ncn1CCc1ccccc1OC	nt	nt	-4	nt	nt	nt	nt
O=S(=O)(Nc1cc(Cl)ccc1-n1cncn1)c1ccccc1Cl	-313	73*	7	-9	3	-1	-2
